According to PubChem BioAssay AID1159580 (chemical genetic matrix, 2015):
About 2,000 (36%) of roughly 5,500 compounds were called active. Another 18% or so got no clear call; they are omitted. Cut-off read from the data, not from the text of the source: active = normalized growth mostly below about 0.91 (no sharp cut-off); inconclusive = no clear call, values can overlap the other calls; inactive = mostly above about 0.92. This is one part of the list.

Experiment: chemical genetic growth profiling, strain panel (AID 1159580);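 note: tested at 20 µM; growth read once vehicle control cultures reached saturation at 30 °C; 1 = growth at the plate median or of vehicle wells; lower values mean less growth of the strain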
Details: growth OD

Measured: normalized growth

CN1CCC[C@H]1c1cccnc1
inactive: S. cerevisiae deletion strains, locus YJR075W, strain HOC1, hits give low values 0.999 | S. cerevisiae deletion strains, locus YKL009W, strain mrt4, hits give low values 0.975 | S. cerevisiae deletion strains, locus YKL068W, hits give low values 0.983 | S. cerevisiae deletion strains, locus YKL085W, strain MDH1 (second series), hits give low values 0.984 | S. cerevisiae deletion strains, locus YKL085W, strain MDH1, hits give low values 0.984 | S. cerevisiae deletion strains, locus YKL160W, strain elf1, hits give low values 1.01 | S. cerevisiae deletion strains, locus YKL190W, strain CNB1, hits give low values 1 | S. cerevisiae deletion strains, locus YKR001C, strain vps1, hits give low values 0.986 | S. cerevisiae deletion strains, locus YKR026C, strain gcn3, hits give low values 1.04 | S. cerevisiae deletion strains, locus YKR091W, strain srl3, hits give low values 1.02 | S. cerevisiae deletion strains, locus YLL001W, strain dnm1, hits give low values 1.05 | S. cerevisiae deletion strains, locus YLL026W, hits give low values 1.02 | S. cerevisiae deletion strains, locus YLL041C, strain sdh2, hits give low values 1.02 | S. cerevisiae deletion strains, locus YLR027C, strain aat2, hits give low values 1.01 | S. cerevisiae deletion strains, locus YLR039C, strain RIC1, hits give low values 0.981 | S. cerevisiae deletion strains, locus YLR058C, strain SHM2, hits give low values 0.987 | S. cerevisiae deletion strains, locus YLR102C, strain apc9, hits give low values 0.995 | S. cerevisiae deletion strains, locus YLR113W, strain HOG1, hits give low values 0.921 | S. cerevisiae deletion strains, locus YLR221C, strain rsa3, hits give low values 1.04 | S. cerevisiae deletion strains, locus YLR258W, strain gsy2, hits give low values 1.02 | S. cerevisiae deletion strains, locus YLR262C, strain YPT6 (second series), hits give low values 1.04 | S. cerevisiae deletion strains, locus YLR262C, strain YPT6, hits give low values 1.01 | S. cerevisiae deletion strains, locus YLR268W, strain sec22, hits give low values 1 | S. cerevisiae deletion strains, locus YLR320W, strain mms22, hits give low values 1.03 | S. cerevisiae deletion strains, locus YLR330W, strain CHS5, hits give low values 0.987 | S. cerevisiae deletion strains, locus YLR342W, strain FKS1 (second series), hits give low values 0.976 | S. cerevisiae deletion strains, locus YLR342W, strain FKS1, hits give low values 1.02 | S. cerevisiae deletion strains, locus YLR357W, strain rsc2, hits give low values 1.04 | S. cerevisiae deletion strains, locus YLR370C, strain arc18, hits give low values 1.03 | S. cerevisiae deletion strains, locus YLR371W, strain rom2, hits give low values 0.99 | S. cerevisiae deletion strains, locus YLR384C, strain iki3, hits give low values 1.04 | S. cerevisiae deletion strains, locus YLR418C, strain cdc73, hits give low values 1.02 | S. cerevisiae deletion strains, locus YML016C, strain PPZ1, hits give low values 0.99 | S. cerevisiae deletion strains, locus YML032C, strain rad52, hits give low values 0.999 | S. cerevisiae deletion strains, locus YML120C, strain ndi1, hits give low values 1.03 | S. cerevisiae deletion strains, locus YML124C, strain tub3, hits give low values 0.992 | S. cerevisiae deletion strains, locus YMR058W, strain fet3, hits give low values 1.03 | S. cerevisiae deletion strains, locus YMR078C, strain ctf18, hits give low values 0.979 | S. cerevisiae deletion strains, locus YMR125W, strain sto1, hits give low values 1.05 | S. cerevisiae deletion strains, locus YMR129W, hits give low values 1.04 | S. cerevisiae deletion strains, locus YMR205C, strain PFK2, hits give low values 1.03 | S. cerevisiae deletion strains, locus YMR223W, strain ubp8, hits give low values 0.978 | S. cerevisiae deletion strains, locus YMR231W, strain pep5, hits give low values 1.03 | S. cerevisiae deletion strains, locus YMR263W, strain SAP30, hits give low values 1.02 | S. cerevisiae deletion strains, locus YMR307W, strain GAS1, hits give low values 0.946 | S. cerevisiae deletion strains, locus YNL067W, strain RPL9B, hits give low values 1.02 | S. cerevisiae deletion strains, locus YNL071W, strain lat1, hits give low values 1.04 | S. cerevisiae deletion strains, locus YNL128W, strain TEP1, hits give low values 1.02 | S. cerevisiae deletion strains, locus YNL153C, strain GIM3, hits give low values 1.02 | S. cerevisiae deletion strains, locus YNL183C, strain NPR1, hits give low values 0.938 | S. cerevisiae deletion strains, locus YNL209W, strain ssb2, hits give low values 1.03 | S. cerevisiae deletion strains, locus YNL233W, strain BNI4, hits give low values 1.01 | S. cerevisiae deletion strains, locus YNL248C, strain rpa49, hits give low values 1.03 | S. cerevisiae deletion strains, locus YNL250W, strain rad50, hits give low values 0.988 | S. cerevisiae deletion strains, locus YNL271C, strain bni1, hits give low values 0.985 | S. cerevisiae deletion strains, locus YNL298W, strain CLA4, hits give low values 1 | S. cerevisiae deletion strains, locus YNL307C, strain MCK1, hits give low values 1 | S. cerevisiae deletion strains, locus YNL322C, strain KRE1 (second series), hits give low values 1.04 | S. cerevisiae deletion strains, locus YNL322C, strain KRE1, hits give low values 0.992 | S. cerevisiae deletion strains, locus YNR049C, strain mso1, hits give low values 1.02 | S. cerevisiae deletion strains, locus YNR052C, strain pop2, hits give low values 0.972 | S. cerevisiae deletion strains, locus YOL006C, strain TOP1, hits give low values 0.988 | S. cerevisiae deletion strains, locus YOL012C, strain htz1 1.12 | S. cerevisiae deletion strains, locus YOL147C, strain pex11, hits give low values 0.996 | S. cerevisiae deletion strains, locus YOR001W, strain rrp6, hits give low values 1.02 | S. cerevisiae deletion strains, locus YOR061W, strain CKA2, hits give low values 0.999 | S. cerevisiae deletion strains, locus YOR069W, strain VPS5, hits give low values 0.988 | S. cerevisiae deletion strains, locus YOR070C, strain gyp1, hits give low values 1.02 | S. cerevisiae deletion strains, locus YOR080W, strain dia2, hits give low values 1.03 | S. cerevisiae deletion strains, locus YOR083W, strain WHI5, hits give low values 1.02 | S. cerevisiae deletion strains, locus YOR106W, strain vam3, hits give low values 1.07 | S. cerevisiae deletion strains, locus YOR136W, strain idh2, hits give low values 0.988 | S. cerevisiae deletion strains, locus YOR144C, strain elg1, hits give low values 0.993 | S. cerevisiae deletion strains, locus YOR184W, strain ser1, hits give low values 0.959 | S. cerevisiae deletion strains, locus YOR231W, strain MKK1, hits give low values 0.952 | S. cerevisiae deletion strains, locus YOR265W, strain rbl2, hits give low values 1.03 | S. cerevisiae deletion strains, locus YOR270C, strain vph1, hits give low values 1.12 | S. cerevisiae deletion strains, locus YOR290C, strain snf2, hits give low values 1.02 | S. cerevisiae deletion strains, locus YOR316C, strain cot1, hits give low values 0.989 | S. cerevisiae deletion strains, locus YPL051W, strain arl3, hits give low values 1.01 | S. cerevisiae deletion strains, locus YPL055C, strain LGE1, hits give low values 1.04 | S. cerevisiae deletion strains, locus YPL078C, strain atp4, hits give low values 1.03 | S. cerevisiae deletion strains, locus YPL106C, strain sse1, hits give low values 1 | S. cerevisiae deletion strains, locus YPL240C, strain hsp82, hits give low values 1.03 | S. cerevisiae deletion strains, locus YPL241C, strain CIN2, hits give low values 0.996 | S. cerevisiae deletion strains, locus YPL256C, strain CLN2, hits give low values 0.943 | S. cerevisiae deletion strains, locus YPR119W, strain clb2, hits give low values 1 | S. cerevisiae deletion strains, locus YPR141C, strain kar3, hits give low values 0.968 | S. cerevisiae deletion strains, locus YPR163C, strain tif3, hits give low values 0.999 | S. cerevisiae deletion strains, locus YPR167C, strain met16, hits give low values 0.99 | S. cerevisiae deletion strains, strain wtn01, hits give low values 0.998 | S. cerevisiae strains, strain wild type, hits give low values 0.999
